This is an account of results in PubChem BioAssay (EPA / NIEHS).

Read-out in assay [1]: urokinase plasminogen activator (uPA), PLAU (gene 5328)
In words: BSK_KF3CT_uPA: BioMAP Diversity Plus: KF3CT Assay for urokinase plasminogen activator (uPA) Biomarker Activity (AID 2283075). The conditions noted are these: primary human keratinocytes with fibroblasts; actives raise or lower the signal. In short, it runs like this:
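ELISA read-out of uPA 24 h after dosing human skin keratinocytes co-cultured with foreskin fibroblasts. Signal change fitted both ways relative to DMSO; sulforhodamine B on parallel cultures marks overt cytotoxicity.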

Read-out in assay [2]: CD40, CD40 (gene 958)
In words: BSK_LPS_CD40: BioMAP Diversity Plus: LPS Assay for CD40 Biomarker Activity (AID 2283076). Conditions: primary human HUVEC with PBMC; actives raise or lower the signal. In short, it runs like this:
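Primary human umbilical vein endothelial cells co-cultured with peripheral blood mononuclear cells, LPS-stimulated, were dosed with chemical and read 24 h later. CD40 levels were measured by ELISA and fitted bidirectionally against DMSO as negative control and baseline.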

Read-out in assay [3]: E-selectin (Homo sapiens) (UniProt P16581)
In words: BSK_LPS_Eselectin: BioMAP Diversity Plus: LPS Assay for Eselectin Biomarker Activity (AID 2283077). The conditions noted are these: primary human HUVEC with PBMC; actives raise or lower the signal. In short, it runs like this:
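Human umbilical vein endothelial cells co-cultured with peripheral blood mononuclear cells under LPS stimulation; E-selectin measured by ELISA 24 h after chemical dosing. Activity fitted bidirectionally against DMSO as negative control and baseline.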

Read-out in assay [4]: Interleukin-8 (IL8), CXCL8 (gene 3576)
In words: BSK_LPS_IL8: BioMAP Diversity Plus: LPS Assay for Interleukin-8 (IL8) Biomarker Activity (AID 2283078). The conditions noted are these: primary human HUVEC with PBMC; actives raise or lower the signal. In short, it runs like this: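 Human umbilical vein endothelial cells co-cultured with PBMC were stimulated with LPS; IL-8 levels were measured by ELISA 24 h after chemical dosing. Activity was fitted bidirectionally against DMSO as negative control and baseline.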

The nature of assay [5]: BSK_LPS_SRB: Viability Assessment in the BioMAP Diversity Plus: LPS Assay (AID 2283079).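 Also: total protein by sulforhodamine B absorbance as a cytotoxicity measure; measured one day after compound addition.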 The conditions noted are these: primary human HUVEC with PBMC. In short, it runs like this: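 Human umbilical vein endothelial cells co-cultured with PBMC (LPS system) were dosed for 24 h. Total protein was stained with 0.1% sulforhodamine B after 10% TCA fixation, read at 560 nm, and fitted bidirectionally against DMSO baseline.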

Read-out in assay [6]: Interleukin-1 alpha (IL1a), IL1A (gene 3552)
The assay is described as follows: BSK_LPS_IL1a: BioMAP Diversity Plus: LPS Assay for Interleukin-1 alpha (IL1a) Biomarker Activity (AID 2283080). Conditions: primary human HUVEC with PBMC; actives raise or lower the signal. In short, it runs like this:
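Human umbilical vein endothelial cells co-cultured with peripheral blood mononuclear cells were LPS-stimulated and exposed to test chemicals for 24 h. IL-1 alpha was quantified by ELISA, with bidirectional curve fitting against DMSO as the negative control and baseline.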

Read-out in assay [7]: Monocyte Chemoattractant Protein-1 (MCP1), CCL2 (gene 6347)
The assay is described as follows: BSK_LPS_MCP1: BioMAP Diversity Plus: LPS Assay for Monocyte Chemoattractant Protein-1 (MCP1) Biomarker Activity (AID 2283081).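 As to AC50: co-culture stimulated with LPS; secreted MCP-1 protein quantified by ELISA in culture supernatant.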 Conditions: primary human HUVEC with PBMC; actives raise or lower the signal. In short, it runs like this: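 HUVEC plus PBMC co-culture (human primary cells, LPS system) exposed to test chemical for 24 h; MCP-1 measured by ELISA. Bidirectional curve fitting against DMSO baseline; parallel SRB total-protein staining flags overt cytotoxicity.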

Assay [8] is described as follows: BSK_LPS_PGE2: BioMAP Diversity Plus: LPS Assay for Prostaglandin E2 (PGE2) Biomarker Activity (AID 2283082). Conditions: primary human HUVEC with PBMC; actives raise or lower the signal. In short, it runs like this:
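Primary human endothelial cells and blood mononuclear cells, co-cultured with LPS, receive test chemical; PGE2 ELISA follows at 24 h, with SRB-stained parallel cultures flagging cytotoxicity.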

Read-out in assay [9]: Macrophage colony-stimulating factor (MCSF), CSF1 (gene 1435)
The assay is described as follows: BSK_LPS_MCSF: BioMAP Diversity Plus: LPS Assay for Macrophage colony-stimulating factor (MCSF) Biomarker Activity (AID 2283083). The conditions noted are these: primary human HUVEC with PBMC; actives raise or lower the signal. In short, it runs like this: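 Human umbilical vein endothelial cells co-cultured with peripheral blood mononuclear cells were exposed to compound for 24 h. M-CSF levels were measured by ELISA, and bidirectional curve fitting used DMSO as the negative control and baseline.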

Read-out in assay [10]: Tissue Factor, F3 (gene 2152)
The assay is described as follows: BSK_LPS_TissueFactor: BioMAP Diversity Plus: LPS Assay for Tissue Factor Biomarker Activity (AID 2283084). Conditions: primary human HUVEC with PBMC; actives raise or lower the signal. In short, it runs like this:
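Human umbilical vein endothelial cells co-cultured with peripheral blood mononuclear cells were dosed and stimulated with LPS. Cell-surface CD142 was quantified by ELISA at 24 h. Activity was fitted bidirectionally against DMSO baseline.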

Read-out in assay [11]: Tumor necrosis factor (Homo sapiens) (UniProt P01375)
In words: BSK_LPS_TNFa: BioMAP Diversity Plus: LPS Assay for Tumour Necrosis Factor alpha (TNFa) Biomarker Activity (AID 2283085).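 As to AC50: TNFa protein level quantified by ELISA in the co-culture.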 Conditions: primary human HUVEC with PBMC; actives raise or lower the signal. In short, it runs like this: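 ELISA-based TNFa endpoint in a human endothelial–PBMC co-culture sampled 24 h post-exposure. Curves were fitted in both directions using DMSO as baseline of activity.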

Read-out in assay [12]: Vascular cell adhesion molecule 1 (VCAM1), VCAM1 (gene 7412)
The assay is described as follows: BSK_LPS_VCAM1: BioMAP Diversity Plus: LPS Assay for Vascular cell adhesion molecule 1 (VCAM1) Biomarker Activity (AID 2283086). Conditions: primary human HUVEC with PBMC; actives raise or lower the signal. In short, it runs like this: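 Measured by ELISA: VCAM-1 in LPS-activated HUVEC/PBMC co-cultures 24 h after treatment. Values reflect bidirectional fitting with DMSO as baseline.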

Read-out in assay [13]: CD40, CD40 (gene 958)
In words: BSK_SAg_CD40: BioMAP Diversity Plus: SAg Assay for CD40 Biomarker Activity (AID 2283088). Conditions: primary human HUVEC with PBMC; actives raise or lower the signal. In short, it runs like this:
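Human umbilical vein endothelial cells co-cultured with PBMC; CD40 levels measured by ELISA with fluorescence read-out 24 h after chemical dosing. Gain or loss of signal fitted bidirectionally against DMSO baseline.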

Read-out in assay [14]: Monocyte Chemoattractant Protein-1 (MCP1), CCL2 (gene 6347)
In words: BSK_SAg_MCP1: BioMAP Diversity Plus: SAg Assay for Monocyte Chemoattractant Protein-1 (MCP1) Biomarker Activity (AID 2283090). The conditions noted are these: primary human HUVEC with PBMC; actives raise or lower the signal. In short, it runs like this:
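Values derive from bidirectional fitting of ELISA-measured MCP1 against DMSO controls. Readings were taken 24 h after dosing human vascular endothelial cells co-cultured with peripheral blood mononuclear cells under superantigen stimulation.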

Read-out in assay [15]: E-selectin (Homo sapiens) (UniProt P16581)
In words: BSK_SAg_Eselectin: BioMAP Diversity Plus: SAg Assay for Eselectin Biomarker Activity (AID 2283091). The conditions noted are these: primary human HUVEC with PBMC; actives raise or lower the signal. In short, it runs like this: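 HUVEC co-cultured with PBMC, compound dosed then read at 24 h; E-selectin measured by ELISA. Activity fitted bidirectionally against DMSO as negative control and baseline.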

Read-out in assay [16]: Monokine induced gamma interferon (MIG), CXCL9 (gene 4283)
In words: BSK_SAg_MIG: BioMAP Diversity Plus: SAg Assay for Monokine induced gamma interferon (MIG) Biomarker Activity (AID 2283092). The conditions noted are these: primary human HUVEC with PBMC; actives raise or lower the signal. In short, it runs like this:
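HUVEC plus human PBMC co-culture, chemicals dosed and MIG (CXCL9) quantified by ELISA at 24 h. Bidirectional curve fitting against DMSO as negative control and baseline, so both gain and loss of signal count as activity.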

Assay [17] can be described thus: BSK_SAg_PBMCCytotoxicity: PBMC Cytotoxicity Assessment in the BioMAP Diversity Plus: SAg Assay (AID 2283093).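 Also: PBMC viability measured as Alamar Blue reduction fluorescence at 546/580 nm; fitted both ways against DMSO so a hit may be loss or gain of signal.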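 As to AC50: PBMC superantigen activated with SEB plus TSST-1 one hour after compound addition.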 Conditions: primary human HUVEC with PBMC. In short, it runs like this: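 Alamar Blue reduction (6 h, ex/em 546/580 nm) read after 90 h culture of PBMC pre-dosed 1 h then stimulated with SEB plus TSST-1, 20 ng/mL each. Gain or loss of signal fitted relative to DMSO.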

Read-out in assay [18]: Interleukin-8 (IL8), CXCL8 (gene 3576)
The assay is described as follows: BSK_SAg_IL8: BioMAP Diversity Plus: SAg Assay for Interleukin-8 (IL8) Biomarker Activity (AID 2283094). The conditions noted are these: primary human HUVEC with PBMC; actives raise or lower the signal. In short, it runs like this: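 Primary human endothelial cells with PBMC, exposed 24 h; IL-8 determined by ELISA, analysed bidirectionally relative to DMSO.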

A short description of assay [19]: BSK_SAg_Proliferation: Cell Proliferation Assessment in the BioMAP Diversity Plus: SAg Assay (AID 2283095).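 Also: relative cell number as total protein by SRB absorbance in sub-confluent culture.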 The conditions noted are these: primary human HUVEC with PBMC. In short, it runs like this:
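A human primary co-culture of umbilical vein endothelium and blood mononuclear cells receives compound; relative cell number is quantified at 96 h by SRB staining and 560 nm absorbance, with DMSO-referenced bidirectional curve fitting.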

Read-out in assay [20]: CD38, CD38 (gene 952)
The assay is described as follows: BSK_SAg_CD38: BioMAP Diversity Plus: SAg Assay for CD38 Biomarker Activity (AID 2283087). The conditions noted are these: primary human HUVEC with PBMC; actives raise or lower the signal. In short, it runs like this:
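Measures CD38 on a human endothelial/PBMC co-culture driven by SEB and TSST-1, 24 h after compound exposure, using ELISA with fluorescence detection; DMSO defines baseline for bidirectional curve fitting.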

Calls of active or inactive are those of the source. The calls were made as follows: active = hit-call score of the fitted dose curve at least 0.9, where 1 is the maximum; inactive = score below 0.9.

Chain of E-selectin (Homo sapiens) (P16581 whole entry, looked up): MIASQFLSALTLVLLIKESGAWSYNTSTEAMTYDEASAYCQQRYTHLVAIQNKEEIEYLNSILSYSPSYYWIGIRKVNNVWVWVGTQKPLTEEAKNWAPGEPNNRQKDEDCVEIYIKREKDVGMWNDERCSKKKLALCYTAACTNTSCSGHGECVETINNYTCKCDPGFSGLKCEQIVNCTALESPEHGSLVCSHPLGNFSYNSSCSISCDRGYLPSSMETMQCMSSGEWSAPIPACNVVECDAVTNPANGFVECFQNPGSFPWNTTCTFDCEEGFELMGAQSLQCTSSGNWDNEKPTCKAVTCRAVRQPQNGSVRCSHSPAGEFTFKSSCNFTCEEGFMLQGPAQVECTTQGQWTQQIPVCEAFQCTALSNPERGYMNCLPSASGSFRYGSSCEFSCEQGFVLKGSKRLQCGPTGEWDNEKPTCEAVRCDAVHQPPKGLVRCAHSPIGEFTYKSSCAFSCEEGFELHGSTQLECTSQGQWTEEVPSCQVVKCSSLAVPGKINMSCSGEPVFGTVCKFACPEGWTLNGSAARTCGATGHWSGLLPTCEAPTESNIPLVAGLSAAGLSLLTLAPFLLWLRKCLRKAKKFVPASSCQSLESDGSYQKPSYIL
Chain of Tumor necrosis factor (Homo sapiens) (P01375 whole entry, looked up): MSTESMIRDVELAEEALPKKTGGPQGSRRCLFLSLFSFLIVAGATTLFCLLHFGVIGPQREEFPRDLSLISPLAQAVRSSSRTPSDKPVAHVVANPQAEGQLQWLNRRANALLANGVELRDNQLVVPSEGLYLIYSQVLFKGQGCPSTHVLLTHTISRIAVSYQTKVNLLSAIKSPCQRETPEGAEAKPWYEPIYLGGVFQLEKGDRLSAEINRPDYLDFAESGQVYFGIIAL

In general, AC50 refers to the concentration at which the activity in the assay is half-maximal. For the compound `COCc1c(C(C)C)nc(C(C)C)c(/C=C/[C@@H](O)C[C@@H](O)CC(=O)O)c1-c1ccc(F)cc1`, the result in [1], in assay [2], in assay [3], in assay [4], in [7] and in [8] was inactive. In addition, the result in [9], in assay [11], in assay [12], in assay [14], in assay [16] and in assay [17] was inactive. Besides, the AC50 in [5] was 0.023 µM (active); in assay [6] it was 0.00777 µM (active); in assay [10], 0.00778 µM (active); in assay [13], 0.126 µM (active); in assay [15], 0.0215 µM (active); in assay [18] it was 0.00783 µM (active). In assay [19], the AC50 was 0.0185 µM (active).

Consider `C=CC(=O)OCC(Br)CBr` (centres undefined), for which the AC50 in assay [1] was 34.1 µM (active); in assay [2], 15.6 µM (active); in [3] it was 20 µM (active); in [4], 12.5 µM (active); in [5] it was 31 µM (active); in [6] it was 18.3 µM (active). For the same compound, the concentration at half-maximal activity (AC50) in assay [7] is 30 µM (active); in assay [9], 20 µM (active); in [10], 16.7 µM (active); in assay [11] it was 11 µM (active); in assay [12], 10.9 µM (active); in assay [20] it was 15.3 µM (active). Also, the AC50 in assay [13] was 11.7 µM (active); in [14], 24.8 µM (active); in assay [15], 8.13 µM (active); in assay [16], 20 µM (active); in assay [17], 6.05 µM (active); in assay [18], 6.6 µM (active). In [19], the AC50 was 1.66 µM (active). Besides, in assay [8], the outcome was inactive.

`C=CCOCC(O)CCl` (centres undefined): the result in [1], in assay [2], in assay [3], in [4], in [5] and in [6] was inactive. Besides, the result in [7], in assay [8], in assay [9], in assay [10], in assay [11] and in assay [12] was inactive. In addition, the result in assay [20], in assay [13], in [14], in [15], in [16] and in assay [17] was inactive. Further, the outcome in [18] and in assay [19] was inactive.

In the case of `N#[N+]c1ccc2c(S(=O)(=O)[O-])cccc2c1O`, the outcome in assay [1], in assay [2], in assay [3], in assay [4], in [5] and in [6] was inactive. The outcome in assay [7], in assay [8], in assay [9], in assay [10], in assay [11] and in assay [12] was inactive. Also, the outcome in assay [20], in assay [13], in assay [14], in [15], in assay [16] and in [17] was inactive. In addition, the outcome in assay [18] and in [19] was inactive.

For `S=C(NC1CCCCC1)NC1CCCCC1`, the result in assay [1], in assay [2], in [3], in assay [4], in [5] and in assay [6] was inactive. Also, the outcome in assay [7], in assay [8], in assay [9], in assay [10], in [11] and in [12] was inactive. The result in assay [20], in assay [13], in assay [14], in assay [15], in assay [16] and in [17] was inactive. In addition, the result in [18] and in [19] was inactive.
